# Compound activity (PubChem BioAssay)
# IL2 activator: qHTS of IL-2 Activators; activation, % (series mostly up to about 46 µM); IL-2 activation reporter assay, cell-based qHTS; stimulated with anti-CD3/CD4/CD28 beads; in transgenic mouse T cells; AID 652025, 2013; 0.065% of 360,000 active; in the data active = activation above about 50%; inconclusive = mostly about 30% to 49%
#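 First, unstimulated transgenic mouse T cells were exposed to compound for 60 min. Next, anti-CD3/anti-CD4-coated beads with anti-CD28 were added. Finally, after 18 h at 37 degrees C, EGFP and DsRed were imaged.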
# a7 integrin act: qHTS for Activators of Integrin-Mediated Alleviation for Muscular Dystrophy | alpha7betagal myoblasts, beta-gal FDG fluorescence, 48 h | Potency, µM (titrated, usually from 38.3 µM), hits mostly activators | 0.064% of 350,000 active; also: nearly all actives have a fitted effect of over 60% in size
#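 alpha7betagal+/- myoblasts (passage 13, 250/well) treated 48 h at 37C with compounds at 1:260 dilution of DMSO stock. Lysed, then beta-galactosidase activity read as FDG fluorescence (ex 480/em 540) after 30 min, with pre-read for autofluorescence.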
# Tb PFK block: qHTS Assay to Find Inhibitors of T. brucei phosphofructokinase | ATP-dependent 6-phosphofructokinase (Trypanosoma brucei brucei), O15648 | T. brucei PFK, ADP-Glo luminescence | Potency, µM (titrated, usually from 57.5 µM), hits mostly inhibitors | 0.17% of 330,000 active; also: nearly all actives have a fitted effect of over 60% in size
# Target sequence (O15648 whole entry, looked up): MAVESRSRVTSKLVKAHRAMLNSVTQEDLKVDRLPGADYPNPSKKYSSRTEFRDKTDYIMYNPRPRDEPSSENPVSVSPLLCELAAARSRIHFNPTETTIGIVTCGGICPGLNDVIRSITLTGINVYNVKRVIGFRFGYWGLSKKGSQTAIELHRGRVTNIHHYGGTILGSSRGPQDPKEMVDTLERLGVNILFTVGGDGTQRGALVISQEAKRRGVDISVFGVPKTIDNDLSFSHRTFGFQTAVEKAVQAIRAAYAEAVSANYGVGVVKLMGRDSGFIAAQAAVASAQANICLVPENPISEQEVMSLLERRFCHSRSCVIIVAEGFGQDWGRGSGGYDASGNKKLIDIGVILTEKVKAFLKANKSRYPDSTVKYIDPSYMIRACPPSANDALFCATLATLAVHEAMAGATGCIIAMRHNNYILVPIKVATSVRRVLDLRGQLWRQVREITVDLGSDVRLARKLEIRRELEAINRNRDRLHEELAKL
#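 Compounds were pin-transferred as a titration series up to 57 uM into substrate buffer (0.5 mM F6P, 0.1 mM ATP, pH 8.0), then 1.25 nM PFK was added and reactions ran 45 min before ADP-Glo detection.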
# TCR act: Activators of T cell receptors: qHTS campaign; primary human leukocytes, anti-CD3, IL-2 HTRF, 48 h; 330,000 tested, under 10 active; AID 504894, 2011; Potency, µM (highest dose often 9.22 µM), actives largely listed as activators
#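 Human primary leukocytes + a-CD3 beads + cpd, 48 hr; IL-2 in supernatant by HTRF (ex 320nm / em 665nm). No co-stimulatory signal supplied.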
# A-T KAP1 phos: qHTS Assay for Identifying a Potential Treatment of Ataxia-Telangiectasia; F2112 A-T fibroblasts, KAP-1 phosphorylation AlphaLISA; neocarzinostatin DNA damage 30 min before lysis; AID 485349, 2010; 0.19% of 320,000 active; Potency, µM (series often up to 57.5 µM), usual class: activators; also: nearly all actives have a fitted effect of over 45% in size
#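 hTERT-immortalized A-T patient fibroblasts (F2112), 500 cells/well in OPTI-MEM, 1% FBS, got compounds for 60 min, then NCS for 30 min at 37C. Lysates were then assayed for phospho-KAP-1 by AlphaLISA (anti-pKAP1 donor, anti-KAP1 acceptor beads), 6 hr at 25C.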
# PKM2 activator: qHTS Assay for Activators of Human Muscle isoform 2 Pyruvate Kinase; AID 1631, 2009; Pyruvate kinase PKM (Homo sapiens), P14618; 0.34% of 260,000 active; purified PKM2, Kinase-Glo ATP luminescence, activation; response scale: 0% is enzyme alone, no compound; Potency, µM (series often up to 57.5 µM), most hits filed as activators; also: nearly all actives have a fitted effect of over 55% in size
#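 Kinase-Glo luminescence reports ATP generated from ADP (0.1 mM) and PEP (0.5 mM) by purified hPK-M2 after 1 h at room temperature, pH 7.2 imidazole buffer; intermediate enzyme activity allows detecting inhibitors and activators.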
# Numbers stand for hits; n = inactive; u = inconclusive; x = no result given; [ ] = another dose, or the depositor's remark. Sampled rows, rich in hits. Any-hit rate of the full collection: about 0.69%. Unless noted, calls follow the shape of the dose curve; as a rule, active = well fitted curve in the direction sought with a large enough effect; inconclusive = small, poorly fitted or top-dose-only effect, or another doubt; inactive = no such curve, though single readings can be large; an effect the other way counts as inactive or inconclusive.
SMILES,IL2 activator,a7 integrin act,Tb PFK block,TCR act,A-T KAP1 phos,PKM2 activator
O=C(NC1CCCCC1)C(c1cccs1)N(C(=O)c1ccccn1)c1ccccc1 (configuration not stated),n,n,n,n,n,n
COc1ccc(C(=O)O/N=C(\N)c2ccccc2)cc1OC,n,u,n,n,n,x
COc1ccc2c(c1)c(N=NC(N)=S)c(O)n2CC(=O)c1ccccc1,n,n,n,n,0.708µM,x
CCCCc1nc2c(c3c1C[C@H](C)OC3)CN(S(=O)(=O)c1ccc(NC(C)=O)cc1)CC2,x,x,x,x,x,n[11.5 µM]
O=C(O)c1ccc2c(c1)C(=O)N([C@H](Cc1ccc(O)c(O)c1)C(=O)O)C2=O,x,x,u,x,n,x
Cc1ccc(C(=O)NCC(=O)OCC(=O)Nc2ncc(C(F)(F)F)cc2Cl)cc1,n,n,n,n,n,n
CCN1C(=O)CS/C1=N\S(=O)(=O)c1ccc(Cl)cc1,n,n,n,n,n,n
Cc1[nH]c2ccccc2c1/C=C/c1cc[n+](C)cc1,192.4,n,n,n,n,n
COC(=O)C[C@H]1c2ccccc2C2=C(C[C@@H](C)[C@H]3C(=O)NC(=O)[C@@H]23)N1C(=O)OC,x,x,x,x,x,n[11.5 µM]
CCN(CC)C(=O)Cn1c(C)c(/C=C/c2cc[n+](C)cc2)c2ccccc21,114.7,n,n,n,n,n
NCCCC[C@@H]1NC(=O)c2cc([N+](=O)[O-])cc(I)c2SC[C@@H](C(=O)NCC(N)=O)NC(=O)CNC1=O,n,n,n,n,n,n
CN(C/C=C/c1ccccc1)Cc1cccc2ccccc12,n,x,n,n,39.8µM,x
CCOC(=O)c1ccoc1CSCC(=O)N1CCN(S(=O)(=O)c2ccc(C)cc2)CC1,n,n,n,n,n,25µM
Cn1c(=O)c2c(nc(Sc3ncnn3CC(=O)NC3CCCCC3)n2C)n(C)c1=O,n,11.2µM,n,n,n,n
CCCCNc1c(-c2ccc(SC(C)CC)cc2)nc2cnccn12 (configuration not stated),n,n,n,n,28µM,x
CN(C)CCNc1ncnc2sc(-c3ccccc3)cc12,n,10µM,n,n,n,x
CC1(OC(=O)C2CCCC2)C(=O)C=C2C=C(c3ccsc3)N(c3cccc(C#N)c3)C=C2C1=O (configuration not stated),x,x,x,x,x,n[11.5 µM]
CNc1ncnc2sc(-c3ccccc3)cc12,n,n,n,n,n,n
CCC#CCOCC(=S)Nc1ccccc1,x,x,x,x,x,n
CCCCNC(=O)CSc1nnc(Cc2ccc(Cl)c(Cl)c2)c(=O)[nH]1,n,1.4µM,n,n,n,n
CN(Cc1ccccc1)C(=O)c1cccc(N2C(=O)C3CC=CCC3C2=O)c1 (configuration not stated),n,n,n,n,3.2µM,x
Cn1c(=O)[nH]c(=O)c2c1nc(SCC(=O)O)n2Cc1ccccc1,n,n,n,n,n,n[11.5 µM]
O=S(=O)(c1ccccc1F)N1CCN(C(=S)NCc2ccccc2)CC1,n,n,n,n,n,u
CCc1nc(Sc2nnnn2-c2ccccc2)c2c3c(sc2n1)CCCC3,n,n,n,n,n,10µM
COC(=O)c1ccc(C(NC(=O)OCc2ccccc2)/C(C)=C/[C@@H](C)C(=O)NC2CCCCC2)cc1 (some centres not stated),x,x,x,x,x,n
SMILES,IL2 activator,a7 integrin act,Tb PFK block,TCR act,A-T KAP1 phos,PKM2 activator
COC(=O)N1C2CC(=O)O[C@@H]3c4cc5c(cc4[C@]1(C)[C@@]3(Br)c1ccccc12)OCO5,x,x,x,x,x,n[11.5 µM]
CCCCNc1c(-c2ccc(OC)c(Sc3ccc(OC)cc3)c2)nc2cnccn12,n,n,n,n,u,x
Cc1cc(=O)oc2cc(NS(=O)(=O)c3ccc(F)cc3)ccc12,n,n,n,n,n,u
Cc1ccc(S(=O)(=O)Nc2ccc(O)c3ncccc23)cc1,n,n,n,n,n,n
CN(Cc1cccc([N+](=O)[O-])c1)Cc1cccc2ccccc12,n,n,n,n,n,n
COc1cc(C2c3cc4c(cc3C(OC3OC5COC(c6cccs6)OC5C(O)C3O)C3COC(=O)C23)OCO4)cc(OC)c1O (configuration not stated),n,x,n,n,35µM,n
COCCn1c(SCc2cc(=O)n3cc(C)ccc3n2)nc2ccccc2c1=O,x,x,n,x,n,n
Cc1cccc(C)c1NC(=O)CSc1nnc(-c2ccco2)c(-c2ccco2)n1,n,n,u,n,n,11µM
CC(=O)c1ccc(N2CCN(C(=O)c3cc(S(=O)(=O)N4CCOCC4)ccc3C)CC2)cc1,n,n,n,n,n,x
C/C(=N\NC(=O)c1cc(C)oc1C)c1ccc2ccccc2c1,n,8.91µM,n,n,n,n
CCOCCn1c(=O)c2c(nc3n2CCN3c2ccc(C)c(C)c2)n(C)c1=O,x,x,n,x,n,x
CCCC1(C(=O)OC)C=C2C(=C(c3ccccc3)C(=O)C2C)CN1 (configuration not stated),x,x,x,x,x,n
COc1ccc(COC(=O)N/C=C/c2ccco2)cc1,n,n,n,n,n,n
Cc1csc(SCC(=O)N2CCN(S(=O)(=O)c3ccccc3)CC2)n1,n,n,n,n,n,32µM
Cc1ccc(/C=c2/sc3n(c2=O)CCCN=3)o1,n,n,n,n,n,n
O=c1[nH]c(CN2CCN(c3ccccc3)CC2)nc2scc(-c3ccccc3)c12,n,n,n,n,n,n
Cc1ccc(F)cc1NC(=O)COC(=O)C1CC2CCCC(C1)C2=O (configuration not stated),n,n,x,x,x,x
Cc1cc(C(=O)NN=C(Cc2ccccc2)Cc2ccccc2)c(C)o1,n,n,n,n,n,n
COC(=O)c1ccc(C(/C=C/[C@@H](C)C(=O)NCc2ccccc2)NC(=O)OCc2ccccc2)cc1 (some centres not stated),x,x,x,x,x,n
COc1ccc(C(=O)CSc2nc3ncccc3[nH]2)cc1OC,n,n,n,n,0.79µM,n
C=CCn1c(C)c(/C=C/c2cc[n+](C)cc2)c2ccccc21,122.4,n,n,n,n,n
CCOC(=O)N1CCC(N2C(=O)c3ccccc3C2Nc2ccc3c(c2)OCCO3)CC1 (configuration not stated),n,n,n,n,n,n
O=C(Cc1ccccc1)NC1CCN(S(=O)(=O)c2cccc(F)c2)CC1,n,n,n,x,n,28.2µM
CSc1ncccc1C(=O)OCC(=O)c1cc(C)n(C)c1C,n,10µM,n,n,n,x
COc1ccccc1NC(=O)c1[nH]c(C)c(C(C)=O)c1C,n,n,n,n,n,n
